Screening data deposited in PubChem by National Center for Advancing Translational Sciences (NCATS).
PLK1 PBD inh: inhibitors of human PLK1 polo-box domain binding; P53350; Plk1 PBD binding of FITC phosphopeptide, fluorescence polarization; Potency, µM, hits mostly inhibitors; 2.8% of 360,000 active; note: series mostly up to about 57 µM; nearly all actives have a fitted effect of over 65% in size
DT40 TDP1 CPT: growth inhibition of DT40 Tdp1-/-;hTDP1 cells with camptothecin (screen for TDP1 inhibitors); AID 686979; chicken DT40 Tdp1-/-;hTDP1 cells + 20 nM CPT, ATP luminescence, 48 h; Potency, µM (doses to about 46.2 µM), actives largely listed as inhibitors; 12% of 420,000 active; note: nearly all actives have a fitted effect of over 55% in size
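Chicken DT40 Tdp1-/- cells stably complemented with human TDP1 were seeded at 400 cells/well in medium containing 20 nM camptothecin, exposed to pin-transferred compounds, and grown at 37 °C for at least 48 hr. Viability was read as ATP luminescence.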
DT40 TDP1 no CPT: qHTS for Inhibitors of human tyrosyl-DNA phosphodiesterase 1 (TDP1): qHTS in cells in absence of CPT; DT40 Tdp1-/- hTDP1 cells, no CPT, ATP luminescence, 48 h; Potency, µM (series often up to 46.2 µM), hits mostly inhibitors; 15% of 420,000 active; note: nearly all actives have a fitted effect of over 55% in size
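Readout: luminescence from CellTiter-Glo after 30 min in the dark at RT. Cells: DT40 Tdp1-/- with stable hTDP1, 400/well. Exposure: compounds alone, ≥48 hr, 37 °C.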
TDP1 inh: TDP1 (human) enzyme inhibition | 0.28% of 350,000 active | Q9NUW8 | recombinant TDP1, AlphaScreen DNA substrate cleavage | Potency, µM (top dose mostly 130 µM), most hits filed as inhibitors; note: nearly all actives have a fitted effect of over 40% in size
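Enzyme-compound mixtures sat 15 min at room temperature, followed by a 5 min reaction with 15 nM final substrate and 10 min with AlphaScreen beads. Recombinant human Tdp1 was used at 1 nM final.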
VDR inh: blocks the human vitamin D receptor; P11473; VDR-SRC2-3 peptide fluorescence polarization, 2 h; Potency, µM, most hits filed as inhibitors; 0.93% of 400,000 active; AID 504847
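VDR–SRC2-3 interaction, FP format. Cmpds 23 nl via pintool, brief spin, 2 h ambient incubation.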
GCN5L2 inh: blocks human GCN5L2 histone acetyltransferase | Q92830 | GCN5L2 HAT assay, ThioGlo1 CoA-SH fluorescence | Potency, µM (doses to about 58.9 µM), hits mostly inhibitors | 0.21% of 390,000 active | AID 504327
Target sequence (Q92830 whole entry, looked up): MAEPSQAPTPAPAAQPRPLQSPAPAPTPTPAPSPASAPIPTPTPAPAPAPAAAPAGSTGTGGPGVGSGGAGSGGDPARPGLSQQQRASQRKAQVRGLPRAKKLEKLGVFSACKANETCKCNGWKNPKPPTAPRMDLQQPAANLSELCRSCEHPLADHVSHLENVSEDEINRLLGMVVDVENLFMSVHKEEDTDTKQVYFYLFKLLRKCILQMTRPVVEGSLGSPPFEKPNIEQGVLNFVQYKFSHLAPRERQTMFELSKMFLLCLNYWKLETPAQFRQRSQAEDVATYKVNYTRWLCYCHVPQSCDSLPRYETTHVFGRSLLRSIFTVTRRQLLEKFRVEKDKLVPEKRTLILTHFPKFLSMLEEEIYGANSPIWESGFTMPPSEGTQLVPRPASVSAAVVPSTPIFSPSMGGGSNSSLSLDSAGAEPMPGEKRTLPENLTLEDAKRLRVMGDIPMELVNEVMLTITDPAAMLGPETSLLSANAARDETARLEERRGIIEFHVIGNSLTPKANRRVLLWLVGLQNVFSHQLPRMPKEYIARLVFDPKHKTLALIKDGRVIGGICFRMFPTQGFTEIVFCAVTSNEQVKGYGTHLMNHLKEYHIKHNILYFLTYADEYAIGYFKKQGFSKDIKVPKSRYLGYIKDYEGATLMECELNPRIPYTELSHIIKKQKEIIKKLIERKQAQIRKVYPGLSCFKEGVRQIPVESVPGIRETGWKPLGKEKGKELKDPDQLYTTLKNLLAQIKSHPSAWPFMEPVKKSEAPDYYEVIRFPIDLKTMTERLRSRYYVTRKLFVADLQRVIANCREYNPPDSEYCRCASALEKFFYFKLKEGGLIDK
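qHTS, 1536-well. 20nM enzyme, pH 7.5 HEPES/EDTA/Tween-20 buffer; 15 min compound preinc., RT. Start: 75uM H3(1-25), 70uM AcCoA, 50uM ThioGlo1. Read Ex340/Em540 at t=0 (autofluorescence flag) and t=20 min.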
Hits are given with their value; – = inactive; ? = inconclusive; · = not tested or not shown; ! = a repeat was not active; [ ] = remark or other dose. Shown are actives, neighbours in structure and some others; about 18% of the full set was active somewhere. Calls come from the whole dose curve; as a rule, active = well fitted curve in the direction sought with a large enough effect; inconclusive = small, poorly fitted or top-dose-only effect, or another doubt; inactive = no such curve, though single readings can be large; an effect the other way counts as inactive or inconclusive.

SMILES | PLK1 PBD inh | DT40 TDP1 CPT | DT40 TDP1 no CPT | TDP1 inh | VDR inh | GCN5L2 inh
CCN(Cc1cc2ccccc2[nH]c1=O)C(=O)c1cccc([N+](=O)[O-])c1 | – | – | – | – | – | –
COc1ccc(CN2C(=O)c3c(c(C)n(C)c3C)C2C(=O)NC2CCC(C)CC2)cc1 (stereo unspecified) | – | – | – | – | ? | –
COc1cc(C(=O)OCC(=O)N2CCN(S(=O)(=O)c3ccc(C)cc3C)CC2)c([N+](=O)[O-])cc1OC | – | ? | 21µM | · | – | ·
CCC(CC)=NNc1cccc([N+](=O)[O-])c1 | – | – | – | – | – | –
C[C@@H]1CN([C@H](C)CO)C(=O)c2cc(C#Cc3ccccc3F)cnc2O[C@@H]1CN(C)S(=O)(=O)c1ccccc1F | – | – | – | · | · | ·
COC(=O)c1ccc(NC(=O)CCn2cnnn2)cc1 | · | – | – | – | – | –
Cc1cc(C)c(NC(=O)C(C)n2nc(-c3ccc(C)c(C)c3)ccc2=O)c(C)c1 (stereo unspecified) | · | ? | ? | – | – | –
CC(C)(C)C(=O)Nc1c(C(=O)N2CCN(c3ccc(F)cc3)CC2)oc2ccccc12 | · | 18µM | 15µM | – | – | –
COC(=O)c1ccc2c(=O)n(CC3CCCO3)c(SCC(=O)Nc3ccc(OC)cc3OC)nc2c1 (stereo unspecified) | – | – | – | · | – | –
Cc1ccc(C)n1-n1c(C)nc2sc(-c3ccccc3)cc2c1=O | – | 18µM | 15µM | – | – | –
COC(=O)c1ccc(NC(=O)C(=O)NCC(c2cccnc2)N2CCN(c3ccccc3)CC2)cc1 (stereo unspecified) | · | – | – | – | – | –
Cc1ccc(NC(=S)Nc2cccnc2)c(S(=O)(=O)N2CCCCC2)c1 | – | 23µM | 16µM | – | – | –
Cc1cccc(C(=O)Nc2ccc(C(=O)OCc3cc(=O)n4nc(CC(C)C)sc4n3)cc2)c1 | · | – | ? | – | – | –
Cc1cccc2cc(CN(CCCN3CCOCC3)Cc3nnnn3C(C)(C)C)c(=O)[nH]c12 | – | – | – | – | – | –
O=C(CCCn1c(=O)c2cccn2c2cccnc21)NCc1cccc(Br)c1 | – | ? | ? | – | – | –
CC1=NN(c2nc(-c3ccc(C)cc3)cs2)C(=O)C1N=Nc1cccc(O)c1 (stereo unspecified) | 4.7µM | ? | 16µM | – | 79µM | –
COC(=O)c1cc(C)nc(Nc2nc(C(N)Cc3ccc(F)cc3)cs2)n1 (stereo unspecified) | – | ? | – | · | · | ·
CCCCC(C)/C=C(C)/C=C(\C)C(=O)NC1=CC(O)(/C=C/C=C/C=C/C(=O)NC2=C(O)CCC2=O)C2OC2C1=O (stereo unspecified) | · | · | · | – | ? | ?
CC(=O)Nc1ccc(-c2ccnc3c2CC(C)(C(=O)NCCC(F)(F)F)O3)cc1 (stereo unspecified) | – | ? | ? | · | · | ·
CC1(C)O[C@@H]1COc1c2ccoc2cc2oc(=O)ccc12 | – | 11.6µM | 18.4µM | – | – | –
C/C(=N\NC(=O)c1cc(C(C)(C)C)[nH]n1)C12CC3CC(CC(C3)C1)C2 | 16.8µM | ? | ? | – | – | –
COc1cccc(CN(C)C(=O)c2cccc(S(=O)(=O)NCc3ccccc3)c2)c1OC | – | ? | ? | – | – | –
COc1cc(NC(=O)C(CC(C)C)N2Cc3ccccc3C2=O)cc(OC)c1 (stereo unspecified) | · | – | ? | – | – | –
Cc1cc(/C=C2/C(=N)N3C(c4ccccc4)=CSC3=NC2=O)c(C)n1-c1ccccc1 | – | 13µM | 13µM | – | – | –
O=C1Nc2c(c(=O)[nH]c(=O)n2-c2ccc(F)cc2)C1(NS(=O)(=O)c1ccccc1)C(F)(F)F (stereo unspecified) | – | – | – | – | – | –
SMILES | PLK1 PBD inh | DT40 TDP1 CPT | DT40 TDP1 no CPT | TDP1 inh | VDR inh | GCN5L2 inh
Cc1ccc2nc(SCC(=O)N3CCOc4ccc(CN5C[C@@H](C)O[C@@H](C)C5)cc4C3)[nH]c2c1 | · | –[9.04 µM] | ? | · | · | ·
Cc1ccc(S(=O)(=O)N2CCN(c3nc(-c4cccs4)nc4c3ncn4COC(=O)C(C)(C)C)CC2)cc1 | · | – | – | · | – | ·
C=Cc1ccc(CSc2nc(-c3ccc(OC)cc3)nc3c2Cc2c(CO)cnc(C)c2O3)cc1 | · | 5.8µM | 5.17µM | – | – | –
COc1cc(C(CC(=O)NCc2ccc(F)cc2)N2Cc3ccccc3C2=O)cc(OC)c1OC (stereo unspecified) | · | ? | 16µM | – | – | –
CC(NCC(O)COC1CCC(C(C)(C)C)CC1)c1ccccc1 (stereo unspecified) | – | ? | 20.6µM | – | – | –
Cc1cc(NS(=O)(=O)c2ccc(NC(=O)c3cc4c(=O)n5ccccc5nc4s3)cc2)nc(C)n1 | – | – | ? | 40µM | – | –
COc1ccc(/C=N/NC(=O)c2cc3c(OC)ccc(OC)c3[nH]2)cc1O | – | 0.37µM | 0.21µM | · | – | –
CN(CC(=O)Nc1ccc(S(=O)(=O)N2CCCC2)cc1)Cc1cccc(Cl)c1Cl | – | 16µM | ? | – | – | –
COc1ccc(OC)c(CCNC(=O)Cn2sc3nc(C)cc(C)c3c2=O)c1 | · | · | · | – | · | ?
COc1cc(C(=O)O[C@H]2CC(C)=CC[C@@]3(C)CC[C@@](O)(C(C)C)[C@H]23)ccc1O | – | – | ? | · | – | –
COc1cccc(/C=N/NC(=O)CNC(=O)/C=C\c2ccccc2)c1O | – | ? | 2.1µM | – | – | –
COc1ccc(NC(=O)c2ccc(S(=O)(=O)N3CCOCC3)o2)cc1 | – | – | – | – | – | –
COc1cc(C(=O)NCc2ccc3c(c2)CCN3C(=O)c2ccncc2)cc(OC)c1OC | · | ? | ? | – | – | –
COCC(=O)N1CCCC(C(=O)c2ccc(-c3ccccc3)c(F)c2)C1 (stereo unspecified) | – | 21µM | 15µM | – | – | –
C/C=C(/C)C(=O)O[C@@H]1c2c(ccc3ccc(=O)oc23)O[C@@H]1C(C)(C)OC(=O)/C(C)=C\C | – | ? | 16µM | – | – | –
O=C(Nc1cccc2ccccc12)N(c1ccccc1)c1ccccc1 | – | 21µM | 21µM | · | – | ·
CCOc1ccccc1N(CC(=O)N1CCC(C)CC1)S(=O)(=O)c1ccc(C)cc1 | – | 9.2µM | 15µM | – | – | –
CN(C)c1ccc(-c2sc(Nc3ccccc3)n[n+]2-c2ccc(F)cc2)cc1 | – | ? | ? | · | – | –
Cc1ccc(C)c(N2CCN(C(=O)C3CCCN(c4ncnc5c4nc4n5CCCCC4)C3)CC2)c1 (stereo unspecified) | – | 16.4µM | 23.1µM | – | – | –
Cc1cccc(C)c1NC(=O)CS(=O)(=O)c1nc(-c2ccc(Cl)cc2)cn1-c1ccccc1 | · | 9.2µM | 16.4µM | – | – | –
O=C1CCc2cc([S+](=O)([O-])Nc3ccc(N[S+](=O)([O-])c4ccc5c(c4)CCC(=O)N5)cc3)ccc2N1 | · | · | · | – | · | ·
COc1ccc(C(=O)N2CCN(c3ccc(NC(=O)Cc4ccccc4)cc3)CC2)cc1 | – | ? | ? | – | – | ?
C=CCn1c(SCc2c(C)noc2C)nc2cc(C(=O)O)ccc2c1=O | – | ? | ? | – | – | –
COc1cc(/C=N/Nc2nn3cnnc3c3ccccc23)ccc1O | – | 7.3µM | ? | – | – | ?
CCc1nc2ccc(C(=O)NCCc3ccco3)cc2nc1CC | – | ? | ? | – | – | –
O=C(C1CCCN(S(=O)(=O)c2cccc3nonc23)C1)N1CCN(c2cccc(Cl)c2)CC1 (stereo unspecified) | – | 16.4µM | 23.1µM | – | – | –
Cc1cccc(-c2ccc3ncnc(NCc4cccc(F)c4)c3c2)c1 | · | · | · | · | · | –
